This is one part of the list. How many sequences the whole screen found active is unknown.
Biological target: furin, P09958
Experiment: furin cleavage Z-score vs untreated control; higher = more cleavage, active = 3.5 or more, inactive = 1 or less, 8 variable residues between constant flanks
Procedure, shortened: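 To give the cleavage Z-score, log read counts were set against furin-free reactions, lowess-adjusted and scaled by median absolute deviation. These counts came from PCR adapter-tagged, sequenced DNA released when purified furin cut 8-mer peptides fused to a cDNA oligonucleotide and held on magnetic beads by their N-terminus. Digests were 0.01 ml, 1:10 enzyme:substrate, in 50 mM HEPES pH 7.5 with CaCl2 and NaCl, for 7.5, 15 or 30 min.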

Sequence of furin, P09958 (P09958 whole entry): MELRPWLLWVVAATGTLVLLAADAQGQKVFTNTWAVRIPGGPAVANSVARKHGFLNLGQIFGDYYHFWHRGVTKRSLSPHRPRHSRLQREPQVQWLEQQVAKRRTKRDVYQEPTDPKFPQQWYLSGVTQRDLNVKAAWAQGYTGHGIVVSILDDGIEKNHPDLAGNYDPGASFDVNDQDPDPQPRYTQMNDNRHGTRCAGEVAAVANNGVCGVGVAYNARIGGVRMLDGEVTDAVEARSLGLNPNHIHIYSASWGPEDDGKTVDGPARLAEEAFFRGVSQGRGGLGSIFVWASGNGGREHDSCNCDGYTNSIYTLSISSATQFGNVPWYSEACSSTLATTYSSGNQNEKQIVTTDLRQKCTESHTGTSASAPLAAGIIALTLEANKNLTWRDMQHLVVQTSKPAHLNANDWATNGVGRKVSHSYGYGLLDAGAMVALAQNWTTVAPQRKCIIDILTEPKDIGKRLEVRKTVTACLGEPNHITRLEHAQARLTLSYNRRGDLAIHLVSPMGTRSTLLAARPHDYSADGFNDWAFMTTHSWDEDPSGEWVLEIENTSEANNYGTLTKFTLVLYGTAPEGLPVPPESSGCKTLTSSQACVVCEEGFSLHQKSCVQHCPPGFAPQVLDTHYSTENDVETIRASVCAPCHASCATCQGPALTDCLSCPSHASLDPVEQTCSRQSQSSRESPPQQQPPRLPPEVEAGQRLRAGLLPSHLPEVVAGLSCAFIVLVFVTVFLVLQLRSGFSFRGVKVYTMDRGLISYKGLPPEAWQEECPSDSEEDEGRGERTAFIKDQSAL

CAIHARFRRGAGNASASA [FS-250]
furin cleavage Z-score (7.5 min): 11.1 (active)
furin cleavage Z-score (15 min): 12.1 (active)
furin cleavage Z-score (30 min): 9.69 (active)

CALTARFRRGAGNASASA [FS-1374]
furin cleavage Z-score (7.5 min): 10.8 (active)
furin cleavage Z-score (15 min): 12 (active)
furin cleavage Z-score (30 min): 9.56 (active)

CATREAFRRGAGNASASA [FS-883]
furin cleavage Z-score (7.5 min): -0.796 (inactive)
furin cleavage Z-score (15 min): -0.878 (inactive)
furin cleavage Z-score (30 min): -1.14 (inactive)

CARTDRCRRGAGNASASA [FS-1483]
furin cleavage Z-score (7.5 min): 7.57 (active)
furin cleavage Z-score (15 min): 8.52 (active)
furin cleavage Z-score (30 min): 8.04 (active)

CARTGRQVLGAGNASASA [FS-3104]
furin cleavage Z-score (7.5 min): 0.169 (inactive)
furin cleavage Z-score (15 min): -0.821 (inactive)
furin cleavage Z-score (30 min): -1.11 (inactive)

CAAYDIIICDAGNASASA [HC815]
furin cleavage Z-score (7.5 min): -1.2 (inactive)
furin cleavage Z-score (15 min): -0.574 (inactive)
furin cleavage Z-score (30 min): -0.848 (inactive)

CAVVGVVCAAAGNASASA [HC1107]
furin cleavage Z-score (7.5 min): 0.556 (inactive)
furin cleavage Z-score (15 min): -0.0757 (inactive)
furin cleavage Z-score (30 min): -0.152 (inactive)

CAVQGLLRFCAGNASASA [HC618]
furin cleavage Z-score (7.5 min): -0.0765 (inactive)
furin cleavage Z-score (15 min): 0.463 (inactive)
furin cleavage Z-score (30 min): -0.436 (inactive)

CAIRKRDRRGAGNASASA [FS-1016]
furin cleavage Z-score (7.5 min): 12 (active)
furin cleavage Z-score (15 min): 13.2 (active)
furin cleavage Z-score (30 min): 9.35 (active)

CALARRSRRGAGNASASA [FS-816]
furin cleavage Z-score (7.5 min): 7.83 (active)
furin cleavage Z-score (15 min): 7.63 (active)
furin cleavage Z-score (30 min): 6.48 (active)

CAGVPRSFRGAGNASASA [TR2]
furin cleavage Z-score (7.5 min): 0.299 (inactive)
furin cleavage Z-score (15 min): -0.905 (inactive)
furin cleavage Z-score (30 min): -1.74 (inactive)

CAPFVSCQRGAGNASASA [HC1164]
furin cleavage Z-score (7.5 min): 0.755 (inactive)
furin cleavage Z-score (15 min): 0.834 (inactive)
furin cleavage Z-score (30 min): -0.509 (inactive)

CAIIKRSAWEAGNASASA [FS-2408]
furin cleavage Z-score (7.5 min): -0.767 (inactive)
furin cleavage Z-score (15 min): -0.224 (inactive)
furin cleavage Z-score (30 min): -0.00284 (inactive)

CAIIKRSRRGAGNASASA [FS-1344]
furin cleavage Z-score (7.5 min): 6.89 (active)
furin cleavage Z-score (15 min): 7.38 (active)
furin cleavage Z-score (30 min): 7.28 (active)

CALASRRYRGAGNASASA [FS-547]
furin cleavage Z-score (7.5 min): -0.863 (inactive)
furin cleavage Z-score (15 min): -0.493 (inactive)
furin cleavage Z-score (30 min): -0.101 (inactive)

CAPANRSRRGAGNASASA [FS-67]
furin cleavage Z-score (7.5 min): 10.1 (active)
furin cleavage Z-score (15 min): 11.8 (active)
furin cleavage Z-score (30 min): 9.38 (active)

CAMEEKSQHLAGNASASA [HC11]
furin cleavage Z-score (7.5 min): 0.661 (inactive)
furin cleavage Z-score (15 min): -0.101 (inactive)
furin cleavage Z-score (30 min): 0.52 (inactive)

CATTPQSGSWAGNASASA [HC59]
furin cleavage Z-score (7.5 min): -0.528 (inactive)
furin cleavage Z-score (15 min): -0.454 (inactive)
furin cleavage Z-score (30 min): -0.569 (inactive)

CAGFTKVCGAAGNASASA [HC440]
furin cleavage Z-score (7.5 min): 0.851 (inactive)
furin cleavage Z-score (15 min): 0.701 (inactive)
furin cleavage Z-score (30 min): -1.33 (inactive)

CANSSIVYEAAGNASASA [HC265]
furin cleavage Z-score (7.5 min): 0.639 (inactive)
furin cleavage Z-score (15 min): -1.3 (inactive)
furin cleavage Z-score (30 min): -0.329 (inactive)

CAEVVTSGWVAGNASASA [HC2216]
furin cleavage Z-score (7.5 min): 0.374 (inactive)
furin cleavage Z-score (15 min): -0.391 (inactive)
furin cleavage Z-score (30 min): -0.0659 (inactive)

CARVARVRGGAGNASASA [FS-1938]
furin cleavage Z-score (7.5 min): -0.221 (inactive)
furin cleavage Z-score (15 min): -0.337 (inactive)
furin cleavage Z-score (30 min): -1.51 (inactive)

CAPQARVAIKAGNASASA [HC1494]
furin cleavage Z-score (7.5 min): 0.98 (inactive)
furin cleavage Z-score (15 min): -0.346 (inactive)
furin cleavage Z-score (30 min): 1.74

CADFERKAREAGNASASA [FS-222]
furin cleavage Z-score (7.5 min): 0.924 (inactive)
furin cleavage Z-score (15 min): 0.123 (inactive)
furin cleavage Z-score (30 min): 0.387 (inactive)

CAGRGRGGGGAGNASASA [NG4]
furin cleavage Z-score (7.5 min): 0.497 (inactive)
furin cleavage Z-score (15 min): -0.137 (inactive)
furin cleavage Z-score (30 min): 0.673 (inactive)

CAGTPCSGSWAGNASASA [HC1836]
furin cleavage Z-score (7.5 min): -0.934 (inactive)
furin cleavage Z-score (15 min): -0.454 (inactive)
furin cleavage Z-score (30 min): -1.18 (inactive)

CARVARHAAPAGNASASA [FS-2193]
furin cleavage Z-score (7.5 min): 7.61 (active)
furin cleavage Z-score (15 min): 8.49 (active)
furin cleavage Z-score (30 min): 8.42 (active)

CAGRGRERRWAGNASASA [FS-333]
furin cleavage Z-score (7.5 min): 6.35 (active)
furin cleavage Z-score (15 min): 9.27 (active)
furin cleavage Z-score (30 min): 8.33 (active)

CAGRERMAREAGNASASA [FS-332]
furin cleavage Z-score (7.5 min): 5.27 (active)
furin cleavage Z-score (15 min): 6.35 (active)
furin cleavage Z-score (30 min): 5.57 (active)

CAGREILLGPAGNASASA [HC664]
furin cleavage Z-score (7.5 min): -0.781 (inactive)
furin cleavage Z-score (15 min): -0.532 (inactive)
furin cleavage Z-score (30 min): 0.339 (inactive)

CARQAEVIAPAGNASASA [HC1031]
furin cleavage Z-score (7.5 min): 0.765 (inactive)
furin cleavage Z-score (15 min): 1.4
furin cleavage Z-score (30 min): -0.146 (inactive)

CARVARVAREAGNASASA [FS-1799]
furin cleavage Z-score (7.5 min): 7.74 (active)
furin cleavage Z-score (15 min): 5.71 (active)
furin cleavage Z-score (30 min): 5.82 (active)

CARVDRDVAPAGNASASA [FS-2616]
furin cleavage Z-score (7.5 min): 0.776 (inactive)
furin cleavage Z-score (15 min): -0.0435 (inactive)
furin cleavage Z-score (30 min): 0.369 (inactive)

CAEVVISTWVAGNASASA [HC125]
furin cleavage Z-score (7.5 min): 0.441 (inactive)
furin cleavage Z-score (15 min): -0.457 (inactive)
furin cleavage Z-score (30 min): -1.26 (inactive)

CACGAEITGHAGNASASA [HC1176]
furin cleavage Z-score (7.5 min): -2.29 (inactive)
furin cleavage Z-score (15 min): -1.09 (inactive)
furin cleavage Z-score (30 min): -4.52 (inactive)

CAEVPCHAPSAGNASASA [HC2363]
furin cleavage Z-score (7.5 min): 0.635 (inactive)
furin cleavage Z-score (15 min): 1.02
furin cleavage Z-score (30 min): 0.728 (inactive)

CARIERVIGAAGNASASA [FS-2212]
furin cleavage Z-score (7.5 min): 0.267 (inactive)
furin cleavage Z-score (15 min): -1.07 (inactive)
furin cleavage Z-score (30 min): 0.338 (inactive)

CAEVPCHRPWAGNASASA [HC2408]
furin cleavage Z-score (7.5 min): -0.0166 (inactive)
furin cleavage Z-score (15 min): 0.18 (inactive)
furin cleavage Z-score (30 min): 0.457 (inactive)

CARVARERRWAGNASASA [FS-292]
furin cleavage Z-score (7.5 min): 7.91 (active)
furin cleavage Z-score (15 min): 11.7 (active)
furin cleavage Z-score (30 min): 9.72 (active)

CARQGRIARVAGNASASA [FS-1608]
furin cleavage Z-score (7.5 min): 4.13 (active)
furin cleavage Z-score (15 min): 2.36
furin cleavage Z-score (30 min): 3.61 (active)

CARIERVARVAGNASASA [FS-187]
furin cleavage Z-score (7.5 min): 2.36
furin cleavage Z-score (15 min): 1.28
furin cleavage Z-score (30 min): 4.15 (active)

CARQGRVISVAGNASASA [FS-2168]
furin cleavage Z-score (7.5 min): -2.08 (inactive)
furin cleavage Z-score (15 min): -0.187 (inactive)
furin cleavage Z-score (30 min): 0.163 (inactive)

CARPGRPARVAGNASASA [FS-1159]
furin cleavage Z-score (7.5 min): -0.325 (inactive)
furin cleavage Z-score (15 min): -0.113 (inactive)
furin cleavage Z-score (30 min): -0.65 (inactive)

CAFCTTPCSGAGNASASA [HC1947]
furin cleavage Z-score (7.5 min): 1.42
furin cleavage Z-score (15 min): -0.358 (inactive)
furin cleavage Z-score (30 min): -1.43 (inactive)

From the supplement of paper PMC3545927
